One may read the inhibition as the relative decrease from the control value, in per cent.

Structures are written as SMILES. About 1,900 (0.58%) of roughly 330,000 compounds were called active. Inconclusive results (about 4%) are left out. A selection follows. Measured potencies and affinities stand elsewhere. A number with no mark means an inactive call. Cut-off read from the data, not from the text of the source: inconclusive = inhibition above about 70% without an active follow-up result; inactive = below that.

This passage reports inhibition results from PubChem BioAssay AID449762 (Southern Research Specialized Biocontainment Screening …, 2010).

This assay in a line: M. tuberculosis growth inhibition, HTS (AID 449762).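 Note: bacterial growth assessed after seven days of incubation.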 The following applies: M. tuberculosis H37Rv growth inhibition, 7H9 media; at 25 µM; active compounds read high.
Regarding `O=C(Nc1sc2c(c1C(=O)NCc1cccnc1)CCCC2)c1ccco1`, the inhibition is -2.45%.
As for `O=C(COc1ccccc1)Nc1sc2c(c1C(=O)NCc1cccnc1)CCCC2`, the inhibition is -7.35%.
Take `O=C(Nc1c2c(nn1-c1ccc(F)cc1)CS(=O)(=O)C2)c1ccc2c(c1)OCO2`: the inhibition was -6.48%.
Turning to `Cn1cc(/C=C/C(=O)c2ccccc2)c2ccccc21`, the inhibition was 58.1%.
To `COc1ccc(C(=O)/C=C/c2cn(CC(O)CN3CCN(C)CC3)c3ccccc23)cc1OC` (stereo not given) belongs 8.14%.
As for `Cc1cc(C)c(CN2CCC(n3nccc3NC(=O)CCOc3ccccc3)CC2)cc1C`, the figure is 67.4%; as for `O=C(Nc1ccc(-c2ccccc2)cc1)c1ccccc1`, 9.06%; as for `COc1ccc(OCCN(C)CC(=O)Nc2c(C)cccc2C)cc1`, -3.93%.
With `Cc1c(C(=O)Nc2ccc(F)c(F)c2)oc2ccc(S(=O)(=O)N3CCCCC3)cc12`, the inhibition was 4.31%.
To `Fc1ccc(Nc2ncnc3ccccc23)cc1` belongs 4.5%; to `N=c1c2ccccc2nnn1-c1ccc(C(F)(F)F)cc1`, -1.84%; to `O=C(Nc1ncc2c(n1)-c1ccccc1OC2)c1ccc(Cl)cc1Cl`, -7.91%.
To `CCCCc1ncc(CN2CCN(Cc3ccc(C)cc3)C(CCO)C2)[nH]1` (stereo not given) belongs 0.18%; to `COc1ccc(NC(=O)C(=S)NC2CCCCC2)cc1`, 8.92%; to `C=CCc1c(C)nc(C)nc1N/N=C/c1ccc(F)cc1`, 6.56%.
To `C=CCc1c(C)nc(C)nc1N/N=C/c1ccccc1` belongs -2.25%.
`C#CCOCCOCCOCCNc1nc(N2CCN(C(=O)[C@H](CCC(=O)O)n3cc([C@@H](N)[C@H](C)CC)nn3)CC2)nc(N2CCN(C(=O)[C@H](CCC(=O)O)n3cc([C@@H](N)CCSC)nn3)CC2)n1`: the inhibition is 3.47%.
In the case of `O=C1C=C(c2ccc3c(c2)oc2ccccc23)C[C@@H](c2ccc3c(c2)OCO3)C1`, the inhibition was 36.8%.
For the compound `c1ccc(C2[C@H]3CN(CC4CCCCC4)[C@H](c4ccccc4)C34CC2(c2ccccc2)C4)cc1` (stereo not given in full), the inhibition is 2.3%.
Turning to `FC(F)(F)c1ccc(C2[C@H]3CN(CC4CCCCC4)[C@H](c4ccccc4)C34CC2(c2cccnc2)C4)cc1` (stereo not given in full), the inhibition was 58%.
On to `CC(C)(C#CCCCCC#CC(C)(C)[N+](C)(C)C)[N+](C)(C)C`, for which the inhibition was -2.46%.
For the compound `Cc1ccc(/C=C/C(=O)c2ccc(C)cc2)cc1`, the inhibition is -12.1%.
With `Cc1ccc(C(=O)/C=C/C(=O)O)cc1`, the inhibition is -2.7%.
For `Cc1cc(Nc2ccc(C(=O)O)cc2)n2nc(C)nc2n1`, the inhibition was -2.73%.
For the compound `O=C(Nc1ccccc1)c1nc2ccccc2s1`, the inhibition is 23.7%.
As for `O=C(COc1ccccc1)Nc1nnc(-c2ccccc2Cl)o1`, the inhibition was 28.7%.
As for `OC1CCCN(Cc2nc(Cc3ccccc3Cl)no2)C1` (stereo not given), the inhibition was -6.97%.
On to `CCCCC[C@@H](O)c1cc2ccccc2c(=O)o1`, for which the inhibition was -0.25%.
With `O=C(O)c1ccccc1Nc1cccc(OCc2ccc3ccccc3n2)c1`, the inhibition is -1.2%.
Take `CCc1ccc2c(c1)C(c1ccc(N3CCOCC3)cc1)=NNC(c1ccncc1)=N2`: the inhibition is 44.4%.
For `CCOC(=O)C1CCCN(C(=O)CCCn2c(=O)c3cccn3c3cccnc32)C1` (stereo not given), the inhibition is 1.46%.
For `Cc1ccc(N2CC(C(=O)N3CCC(C(=O)Nc4ccc(Br)cc4)CC3)CC2=O)cc1` (stereo not given), the inhibition is 32.6%.
In the case of `CCc1ccc(N=c2c([N+](=O)[O-])nn(-c3ccccc3)n2O)cc1`, the inhibition is 64.6%.
To `COc1ccccc1N=c1c2c([N+](=O)[O-])cc([N+](=O)[O-])cc2n(O)n1-c1ccccc1OC` belongs -0.38%.
As for `COc1ccc(C(=O)N(CC2CCCO2)C(C(=O)NC2CCCC2)c2ccc(C)cc2)cc1OC` (stereo not given), the inhibition was -13.5%.
Turning to `COc1ccc(C(=O)CN2CC(C)SC2=Nc2ccc(Cl)cc2)cc1` (stereo not given), the inhibition is 13.6%.
Consider `O=C1O/C(=C/c2ccccc2)c2ccccc21`, for which the inhibition is 4.48%.
As for `CN(C)/C=C1/OC(=O)C(C#N)=C1c1ccc(Cl)cc1`, the figure is -3.95%; as for `O=C1CC(c2ccc(Cl)cc2)CC(=O)C1CS(=O)(=O)c1ccccc1` (stereo not given), 5.94%; as for `CCC(=O)N1N=C(c2ccc(NS(=O)(=O)c3ccccc3)cc2)CC1c1ccco1` (stereo not given), 1.78%.
For `CCn1c(=O)c2c(nc3n2CCCN3CCc2ccccc2)n(C)c1=O`, the inhibition was 6.27%.
To `COc1ccc(Cc2c(C)nc(N)nc2Cl)cc1` belongs 8.87%; to `Cc1nc(N)nc(Cl)c1Cc1ccc(Cl)cc1`, 0.95%.
For `COc1cc(OC)cc(C(=O)NCC(=O)OCC(=O)N2CCc3ccccc32)c1`, the inhibition was 5.39%.
In the case of `Cc1cc2c(nn1)CCc1c-2no[n+]1[O-]`, the inhibition was -1.95%.
On to `O=C(CN1CCN(c2nc(-c3ccccc3)cs2)CC1)Nc1ccc2c(c1)OCO2`, for which the inhibition was -7.77%.
On to `O=C(CN1CCN(c2ncccn2)CC1)NCc1ccc2c(c1)OCO2`, for which the inhibition is -8.33%.
For `O=C1C2CC=C(Cl)CC2C(=O)N1CC1Cc2ccccc2CO1` (stereo not given), the inhibition is -2.11%.
Consider `N#Cc1cccc(NC(=O)CCc2ccc(S(=O)(=O)N3CCOCC3)cc2)c1`, for which the inhibition is 2.35%.
With `CCOc1ccc2nc(N3CCCC(C(=O)NCCCN4C(C)CCCC4C)C3)sc2c1` (stereo not given), the inhibition was 6.54%.
Regarding `CCOc1ccc(CCNC(=O)C2CCN(c3nnc(-n4cccc4)s3)CC2)cc1`, the inhibition was -2%.
With `OCC[C@H]1C[C@@H](O)[C@H](O)[C@@]2(Cc3ccccc3CO2)O1`, the inhibition was -8.04%.
As for `O=C(CSc1nnc(Nc2ccccc2F)s1)NC(=O)CN1CCCC1=O`, the figure is -10.7%.
Take `COc1ccc(OCc2cccc(C(=O)NN)c2)cc1`: the inhibition is 5.13%.
For the compound `Cc1nn(Cc2cccc(C(=O)Nn3cc([N+](=O)[O-])cn3)c2)c(C)c1[N+](=O)[O-]`, the inhibition is 10.2%.
Turning to `CC1CCN(C(=O)Cn2nnc(-c3ccccc3)n2)CC1`, the inhibition was 5.98%.
For the compound `O=C1N=C(N2CCCC2)S/C1=C\c1ccccc1`, the inhibition is 0.89%.
`CC(C)(C)c1ccc(/C=C2/SC(N3CCCC3)=NC2=O)cc1`: the inhibition is 24.7%.
Consider `Cc1ccsc1/C=C1\SC(N2CC(C)OC(C)C2)=NC1=O` (stereo not given), for which the inhibition was 67.9%.
Regarding `Cc1ccsc1/C=C1/SC(N2CC(C)OC(C)C2)=NC1=O` (stereo not given), the inhibition was 68.3%.
